An excerpt weighted towards active compounds, which were near 21% of everything screened.
Cycloheximide cs: counter-screen for Shiga toxin inhibitors: cycloheximide protein synthesis inhibition | cell reporter, cycloheximide protein synthesis inhibition counterscreen | AID 2314 | 300,000 compounds, 12% hits | max response, %; in the data active means max response mostly above about 13%, no sharp cut-off; inactive means mostly below about 14%; further: read at 38.3 µM for the half of the compounds with a filed dose
Pf growth 96h: P. falciparum growth inhibition at 96 hours; AID 504834; P. falciparum luciferase reporter growth, 96 h; Potency, µM (series often up to 28.7 µM), most hits filed as inhibitors; 320,000 compounds, 6.9% hits
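Two parasite generations (96 h, 37 C, 5% CO2) of compound exposure in infected erythrocytes (0.05% parasitemia, 2% hematocrit). Luciferase-reporter P. falciparum; decreased luminescence indicates inhibited growth, aimed at apicoplast-acting delayed death.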
Sm TGR block: S. mansoni TGR enzyme inhibition; Potency, µM (highest dose often 114 µM), hits mostly inhibitors; Q962Y6; 360,000 compounds, 3% hits; purified TGR, DTNB reduction, TNB absorbance 405 nm; further: nearly all actives have a fitted effect of over 60% in size
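TGR 20 nM + NADPH 100 uM (dispensed conc.), cpd preinc 15 min RT; start with NADPH (500 uM addition) then DTNB (15 mM addition). Kinetic TNB absorbance, 405 nm filter. Four-parameter Hill fit across titration.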
NS1 function inh: influenza NS1 inhibition | AID 2326 | 270,000 compounds, 0.4% hits | Potency, µM (highest dose often 46.1 µM); calls by dose curve; further: actives are rising curves; nearly all actives have a fitted effect of over 50% in size
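S. cerevisiae expressing influenza A NS1, grown in glucose, washed, then diluted 1:100 into pH 6.0 -URA galactose medium with 23 nl compound. Growth recovery read as OD600; NS1-free strain serves as control.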
Shiga inhibitor: inhibitors of Shiga toxin in Vero cells | Vero cells, Shiga toxin protein synthesis inhibition reporter | inhibition, % at 38.7 µM | 290,000 compounds, 9.2% hits | AID 2315; in the data active means inhibition mostly above about 28%, no sharp cut-off; inactive means mostly below about 43%
Pf growth 48h: inhibits P. falciparum growth in the first generation, 48 h; P. falciparum luciferase growth in erythrocytes, 48 h; Potency, µM (highest dose often 28.7 µM), most hits filed as inhibitors; 310,000 compounds, 5.9% hits; AID 504832
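Here the parasites carry a stable luciferase gene and grow inside erythrocytes in Albumax-based RPMI medium with compound for one erythrocytic cycle. Activity is scored as loss of luminescent signal.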
Of the large screens only hits and unclear results are named; the others gave an inactive call. Unless noted, the call rests on the fitted dose curve; in most records, active means well fitted curve in the direction sought with a large enough effect; inconclusive means small, poorly fitted or top-dose-only effect, or another doubt; inactive means no such curve, though single readings can be large; an effect the other way counts as inactive or inconclusive.

CC1CCc2sc(NC(=S)NC(=O)c3ccccc3)c(C#N)c2C1 (centres undefined)	Cycloheximide cs 26, Sm TGR block inconclusive, Shiga inhibitor active
CCc1ccc(N2CC(C)Cn3c2nc2c3c(=O)n(CC(=O)O)c(=O)n2C)cc1 (centres undefined)	none (no result: Cycloheximide cs, Pf growth 96h, NS1 function inh, Shiga inhibitor, Pf growth 48h)
Cc1ccc(CC(=O)N/N=C/c2ccc3c(c2)OCO3)cc1	Cycloheximide cs 25.8, Shiga inhibitor 42.9 (no result: NS1 function inh)
Cc1cc(-c2cc(C)c(O)c(C(C)(C)C)c2)cc(C(C)(C)C)c1O	none (no result: Cycloheximide cs, Pf growth 96h, Sm TGR block, Shiga inhibitor, Pf growth 48h)
Cc1cc(C)c2ccc(C)[n+]([O-])c2c1O	Sm TGR block 13µM (no result: Pf growth 96h)
COc1ccc(CNC(=O)CN2CCN(S(=O)(=O)c3cccs3)CC2)cc1OC	none (no result: NS1 function inh)
COc1ccc(NC(=O)CCc2nnc3ccc(N4CCN(c5cccc(OC)c5)CC4)nn23)cc1	Pf growth 96h 0.33µM, NS1 function inh inconclusive, Pf growth 48h 12µM
Cc1nn(Cc2cccc(C(=O)NN)c2)c(C)c1Cl	Pf growth 48h inconclusive
CCN(CC)S(=O)(=O)N1CCN(S(=O)(=O)N2CCOCC2)CC1	none (no result: Sm TGR block)
O=C(COC(=O)Cc1cccs1)NCC(=O)Nc1ccc(F)cc1	none (no result: Cycloheximide cs, NS1 function inh, Shiga inhibitor)
COc1ccc(NCc2ccc([N+](=O)[O-])s2)cc1	Cycloheximide cs 21, Sm TGR block inconclusive, Pf growth 48h inconclusive
CCOC(=O)C1CCN(c2cc3c(cc2NC(=O)c2ccc(Cl)cc2)n(C)c(=O)n3C)CC1	none (no result: Cycloheximide cs, Pf growth 96h, NS1 function inh, Shiga inhibitor, Pf growth 48h)
COc1ccc(C(=O)Nc2cccc(NC(=O)c3cccs3)c2)cc1	Cycloheximide cs 25, Shiga inhibitor 20
CC(C)COc1ccc(C(=O)Nc2cc(S(=O)(=O)N3CCOCC3)ccc2N2CCCC2)cc1	Pf growth 96h inconclusive, Pf growth 48h 8.28µM (no result: Cycloheximide cs, NS1 function inh, Shiga inhibitor)
Cc1cccn2cc(-c3ccc(F)cc3)nc12	Cycloheximide cs 39, Shiga inhibitor 71
COc1ccccc1N1C(=O)c2cccc3cccc(c23)C1=O	Pf growth 48h inconclusive
C/C(=N\NC(=O)c1cccnc1)c1ccccc1	Cycloheximide cs 13.1, Pf growth 96h inconclusive
COc1ccc(NC(=O)CSc2nc(C)c3c(c2C#N)CCCC3)cc1	none
COc1ccc(C(=O)NC(=S)N2CCC(C)CC2)cc1	Cycloheximide cs 26 (no result: Pf growth 48h)
O=C(CCN1C(=O)S/C(=C\c2cccs2)C1=O)NC1=NCCS1	Cycloheximide cs 17
CC(C)Cn1c(N)c(-c2nc(C(C)C)c(C(=O)c3ccccc3F)s2)c(=O)n(C)c1=O	Pf growth 96h inconclusive
CCSc1nnc(NC(=O)C2CCCCC2)s1	Cycloheximide cs 25, Shiga inhibitor 62 (no result: Pf growth 96h)
Cc1ccccc1C(=O)NC(=S)NCCc1ccccc1	Sm TGR block 7.1µM
CC(=O)Nc1nnc(CCS(=O)(=O)c2ccc(C)c(C)c2)s1	none
COc1ccc(N2C(=O)/C(=C\c3ccco3)N=C2SCC(=O)NC(C)(C)C)cc1Cl	Cycloheximide cs 13, Pf growth 96h inconclusive, Pf growth 48h inconclusive
CCOC(=O)c1c(NC(=O)CC2SC(N)=NC2=O)sc(C)c1C (centres undefined)	none
CCSC1(SCC)N=C(N)C2(C#N)C(c3ccccc3)NC3=C(CCC3)C12C#N (centres undefined)	Sm TGR block inconclusive (no result: Pf growth 96h)
N#Cc1nc(-c2cccs2)oc1NCc1ccccc1	Cycloheximide cs 24, Pf growth 48h inconclusive
COc1ccc(-c2ccc3c(N)c(C(=O)Nc4cccc(C)c4)sc3n2)cc1	Cycloheximide cs 43 (no result: Pf growth 96h, NS1 function inh, Pf growth 48h)
CC(C)C[C@H](NC(=O)[C@H](CC(C)C)NC(=O)[C@H](Cc1ccccc1)NC(=O)[C@@H](N)CO)C(=O)N[C@@H](CCCNC(=N)N)C(=O)N[C@@H](CC(N)=O)C(=O)N1CCC[C@H]1C(=O)N[C@@H](CC(N)=O)C(=O)N[C@@H](CC(=O)O)C(=O)N[C@@H](CCCCN)C(=O)N[C@@H](Cc1ccc(O)cc1)C(=O)N[C@@H](CCC(=O)O)C(=O)N1CCC[C@H]1C(=O)N[C@@H](Cc1ccccc1)C(=O)O	none (no result: Pf growth 96h, Sm TGR block, NS1 function inh, Pf growth 48h)
COc1ccc(N2CCN(C(=O)COC(=O)c3ccc(C)o3)CC2)cc1	Pf growth 96h inconclusive, Pf growth 48h inconclusive (no result: Cycloheximide cs, NS1 function inh, Shiga inhibitor)

Screening results: PubChem BioAssay, National Center for Advancing Translational Sciences (NCATS)
